Read-out in assay [1]: Tissue Factor, F3 (gene 2152)
Kind of assay: BSK_CASM3C_TissueFactor: BioMAP Diversity Plus: CASM3C Assay for Tissue Factor Biomarker Activity (AID 2283052).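 Note: cell surface tissue factor protein level read by ELISA.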 Conditions: primary human coronary artery smooth muscle cells; actives raise or lower the signal.

Read-out in assay [2]: Interferon-gamma inducible Protein 10 (IP10), CXCL10 (gene 3627)
Kind of assay: BSK_hDFCGF_IP10: BioMAP Diversity Plus: hDFCGF Assay for Interferon-gamma inducible Protein 10 (IP10) Biomarker Activity (AID 2283053). The following applies: primary human foreskin fibroblasts; actives raise or lower the signal. Put shortly: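 Cells: human dermal foreskin fibroblasts. Exposure: 24 h post-dosing. Detection: IP-10 ELISA, with values expressed against DMSO controls and fitted in both directions.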

Read-out in assay [3]: Urokinase-type plasminogen activator receptor (uPAR), PLAUR (gene 5329)
Kind of assay: BSK_CASM3C_uPAR: BioMAP Diversity Plus: CASM3C Assay for Urokinase-type plasminogen activator receptor (uPAR) Biomarker Activity (AID 2283054).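 Note: cell-surface uPAR protein level quantified by ELISA.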 The following applies: primary human coronary artery smooth muscle cells; actives raise or lower the signal.

Read-out in assay [4]: Vascular cell adhesion molecule 1 (VCAM1), VCAM1 (gene 7412)
Kind of assay: BSK_CASM3C_VCAM1: BioMAP Diversity Plus: CASM3C Assay for Vascular cell adhesion molecule 1 (VCAM1) Biomarker Activity (AID 2283055).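 Note: VCAM-1 protein level quantified by ELISA on the cells.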 The following applies: primary human coronary artery smooth muscle cells; actives raise or lower the signal.

Read-out in assay [5]: Collagen III, COL3A1 (gene 1281)
Kind of assay: BSK_hDFCGF_CollagenIII: BioMAP Diversity Plus: hDFCGF Assay for Collagen III Biomarker Activity (AID 2283056). The following applies: primary human foreskin fibroblasts; actives raise or lower the signal. The method, boiled down: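 Response relative to DMSO, fitted in both directions, reflects ELISA-measured collagen III in human primary skin fibroblasts 24 h after compound addition.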

Read-out in assay [6]: Epidermal growth factor receptor (EGFR), EGFR (gene 1956)
Kind of assay: BSK_hDFCGF_EGFR: BioMAP Diversity Plus: hDFCGF Assay for Epidermal growth factor receptor (EGFR) Biomarker Activity (AID 2283057). The following applies: primary human foreskin fibroblasts; actives raise or lower the signal. The method, boiled down: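 Dosing human primary skin fibroblasts, then measuring surface EGFR by ELISA at 24 h, gives the endpoint; gains and losses relative to DMSO were fitted in both directions.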

Read-out in assay [7]: Interleukin-8 (IL8), CXCL8 (gene 3576)
Kind of assay: BSK_hDFCGF_IL8: BioMAP Diversity Plus: hDFCGF Assay for Interleukin-8 (IL8) Biomarker Activity (AID 2283058). Conditions: primary human foreskin fibroblasts; actives raise or lower the signal. Put shortly:
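Fibroblast monolayers (human foreskin, hDFCGF) received test chemical for 24 h before ELISA detection of IL-8; either increases or decreases relative to DMSO count as activity.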

Assay [8] can be described thus: BSK_hDFCGF_Proliferation: Cell Proliferation Assessment in the BioMAP Diversity Plus: hDFCGF Assay (AID 2283059).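 Note: curves fitted for both rise and fall of signal versus DMSO baseline.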 The following applies: primary human foreskin fibroblasts. The method, boiled down:
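Sub-confluent human foreskin fibroblast cultures receive test chemical […]. Relative cell number is quantified by sulforhodamine B staining (0.1%, after 10% TCA fixation) at 560 nm, with bidirectional fitting referenced to DMSO.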

Read-out in assay [9]: Macrophage colony-stimulating factor (MCSF), CSF1 (gene 1435)
Kind of assay: BSK_hDFCGF_MCSF: BioMAP Diversity Plus: hDFCGF Assay for Macrophage colony-stimulating factor (MCSF) Biomarker Activity (AID 2283060). The following applies: primary human foreskin fibroblasts; actives raise or lower the signal. The method, boiled down: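 fibroblasts (human foreskin, primary), 24 h post-dose; M-CSF by ELISA; bidirectional fit, DMSO = baseline.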

A short description of assay [10]: BSK_hDFCGF_SRB: Viability Assessment in the BioMAP Diversity Plus: hDFCGF Assay (AID 2283061).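 Note: cells exposed to compound for 24 h before the read.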 Conditions: primary human foreskin fibroblasts. Put shortly:
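SRB-based viability read on primary human skin fibroblasts at 24 h: TCA fixation, 0.1% dye, 560 nm. Gain or loss of signal is fitted against the DMSO negative control.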

Read-out in assay [11]: TIMP metallopeptidase inhibitor 1 (TIMP1), TIMP1 (gene 7076)
Kind of assay: BSK_hDFCGF_TIMP1: BioMAP Diversity Plus: hDFCGF Assay for TIMP metallopeptidase inhibitor 1 (TIMP1) Biomarker Activity (AID 2283062). The following applies: primary human foreskin fibroblasts; actives raise or lower the signal. Put shortly:
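Bidirectional curve fitting against DMSO baseline yielded this endpoint, based on ELISA detection of TIMP-1 in primary human foreskin fibroblasts exposed to compound for 24 h.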

Read-out in assay [12]: Monokine induced gamma interferon (MIG), CXCL9 (gene 4283)
Kind of assay: BSK_hDFCGF_MIG: BioMAP Diversity Plus: hDFCGF Assay for Monokine induced gamma interferon (MIG) Biomarker Activity (AID 2283063). Conditions: primary human foreskin fibroblasts; actives raise or lower the signal. Put shortly:
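Endpoint derived by bidirectional fitting relative to DMSO; MIG quantified via ELISA in primary human foreskin fibroblasts harvested 24 h after dosing.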

Read-out in assay [13]: Matrix Metallopeptidase 1 (MMP1), MMP1 (gene 4312)
Kind of assay: BSK_hDFCGF_MMP1: BioMAP Diversity Plus: hDFCGF Assay for Matrix Metallopeptidase 1 (MMP1) Biomarker Activity (AID 2283064). The following applies: primary human foreskin fibroblasts; actives raise or lower the signal. The method, boiled down:
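ELISA read-out of MMP1 from human foreskin fibroblasts (primary skin cells), 24 h post-dose. Gain or loss of signal was fitted bidirectionally versus DMSO negative control; cytotoxicity was checked by SRB in parallel cultures.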

Read-out in assay [14]: Vascular cell adhesion molecule 1 (VCAM1), VCAM1 (gene 7412)
Kind of assay: BSK_hDFCGF_VCAM1: BioMAP Diversity Plus: hDFCGF Assay for Vascular cell adhesion molecule 1 (VCAM1) Biomarker Activity (AID 2283065). The following applies: primary human foreskin fibroblasts; actives raise or lower the signal. Put shortly: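 Measured after 24 h chemical treatment of primary human skin fibroblasts, VCAM-1 was detected by ELISA and concentration-response analysed in both directions versus DMSO vehicle.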

Read-out in assay [15]: Plasminogen activator inhibitor-1 (PAI1), SERPINE1 (gene 5054)
Kind of assay: BSK_hDFCGF_PAI1: BioMAP Diversity Plus: hDFCGF Assay for Plasminogen activator inhibitor-1 (PAI1) Biomarker Activity (AID 2283066). Conditions: primary human foreskin fibroblasts; actives raise or lower the signal. The method, boiled down: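 Fibroblasts from human foreskin were treated with test chemical. After 24 h, PAI-1 was measured by ELISA. Activity was fitted in both directions relative to DMSO.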

Read-out in assay [16]: Intercellular Adhesion Molecule 1 (ICAM1), ICAM1 (gene 3383)
Kind of assay: BSK_KF3CT_ICAM1: BioMAP Diversity Plus: KF3CT Assay for Intercellular Adhesion Molecule 1 (ICAM1) Biomarker Activity (AID 2283067). Conditions: primary human keratinocytes with fibroblasts; actives raise or lower the signal. Put shortly:
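Bidirectional curve fitting against a DMSO baseline was applied to ICAM-1 ELISA signal from primary human skin co-cultures harvested 24 h after treatment, with SRB staining of parallel wells for overt cytotoxicity.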

Read-out in assay [17]: Interferon-gamma inducible Protein 10 (IP10), CXCL10 (gene 3627)
Kind of assay: BSK_KF3CT_IP10: BioMAP Diversity Plus: KF3CT Assay for Interferon-gamma inducible Protein 10 (IP10) Biomarker Activity (AID 2283068). Conditions: primary human keratinocytes with fibroblasts; actives raise or lower the signal. The method, boiled down:
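ELISA read-out of IP-10 after 24 h chemical dosing of human skin primary co-culture (keratinocytes, foreskin fibroblasts). Gain or loss of signal relative to DMSO, bidirectional curve fit.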

Assay [18] can be described thus: BSK_KF3CT_SRB: Viability Assessment in the BioMAP Diversity Plus: KF3CT Assay (AID 2283069).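 Note: total protein by sulforhodamine B staining as a cytotoxicity measure; fitted for both signal gain and loss against DMSO baseline.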 Conditions: primary human keratinocytes with fibroblasts. Put shortly: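 SRB read-out at 560 nm (0.1% stain, TCA-fixed cells) gauges overt cytotoxicity in a human skin keratinocyte–fibroblast co-culture 24 h post-dosing. Signal change was fitted bidirectionally relative to DMSO control.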

Read-out in assay [19]: Interleukin-1 alpha (IL1a), IL1A (gene 3552)
Kind of assay: BSK_KF3CT_IL1a: BioMAP Diversity Plus: KF3CT Assay for Interleukin-1 alpha (IL1a) Biomarker Activity (AID 2283070). The following applies: primary human keratinocytes with fibroblasts; actives raise or lower the signal. The method, boiled down:
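Primary skin co-culture (keratinocytes, foreskin fibroblasts), 24 h exposure; ELISA for IL-1a; bidirectional curve fit vs DMSO.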

Read-out in assay [20]: TIMP metallopeptidase inhibitor 2 (TIMP2), TIMP2 (gene 7077)
Kind of assay: BSK_KF3CT_TIMP2: BioMAP Diversity Plus: KF3CT Assay for TIMP metallopeptidase inhibitor 2 (TIMP2) Biomarker Activity (AID 2283071). Conditions: primary human keratinocytes with fibroblasts; actives raise or lower the signal. The method, boiled down:
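Chemicals were dosed onto human skin primary co-cultures of keratinocytes and foreskin fibroblasts, and TIMP-2 was measured by ELISA after 24 hours. Activity in either direction was fitted relative to DMSO.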

Activity calls are given as the source filed them. Rule for the calls: active = hit-call score of the fitted dose curve at least 0.9, where 1 is the maximum; inactive = score below 0.9.

As a reminder, the AC50 is the concentration at which the activity in the assay is half-maximal. For the molecule `CC(C)Oc1cccc(NC(=O)c2ccccc2C(F)(F)F)c1`, the result in assay [1], in assay [2], in assay [3], in assay [4], in [5] and in assay [6] was inactive. Also, the outcome in [7], in [9], in [11], in [12], in assay [13] and in assay [14] was inactive. For the same molecule, the result in assay [15], in [16], in assay [17], in assay [18], in assay [19] and in assay [20] was inactive. Further, the AC50 was 27.5 µM (active) in [8] and 20 µM (active) in [10].
For the molecule `COc1cc(OC)nc(NC(=O)NS(=O)(=O)c2ncccc2OCC(F)(F)F)n1`, the result in assay [1], in [2], in assay [3], in [4], in assay [5] and in assay [6] was inactive. Further, the result in assay [7], in assay [8], in assay [9], in assay [10], in assay [11] and in assay [12] was inactive. Further, the result in assay [13], in assay [14], in assay [15], in [16], in assay [17] and in assay [18] was inactive. Also, the result in assay [19] and in assay [20] was inactive.
Regarding `COc1ccc(-c2ccccc2)cc1NNC(=O)OC(C)C`, the outcome in [1], in assay [2], in assay [3], in [4], in assay [5] and in assay [6] was inactive. The outcome in assay [8], in assay [9], in assay [10], in [11], in [12] and in assay [13] was inactive. Besides, the outcome in [14], in [15], in assay [16], in assay [17], in assay [18] and in [19] was inactive. Further, in [20], the result was inactive.
For `Cc1cnc(C2=NC(C)(C(C)C)C(=O)N2)c(C(=O)O)c1` (centres undefined), the outcome in assay [1], in assay [2], in [3], in assay [4], in [5] and in [6] was inactive. Moreover, the outcome in assay [7], in assay [8], in [9], in assay [10], in assay [11] and in assay [12] was inactive. In addition, the outcome in [13], in assay [14], in assay [15], in assay [16], in assay [17] and in assay [18] was inactive. Besides, the result in [19] and in assay [20] was inactive.
For the molecule `CC1(C)C(C=C(Cl)Cl)C1C(=O)OC(C#N)c1cccc(Oc2ccccc2)c1` (centres undefined), the outcome in assay [1], in [2], in assay [3], in assay [4], in assay [5] and in assay [6] was inactive. In addition, the result in [7], in assay [8], in assay [9], in assay [10], in assay [11] and in [12] was inactive. Further, the outcome in assay [13], in [14], in assay [15], in assay [16], in assay [17] and in [18] was inactive. Further, the result in assay [19] and in [20] was inactive.
Turning to `COC(=O)NC(=S)Nc1ccccc1NC(=S)NC(=O)OC`, the result in [1], in [2], in assay [3], in assay [4], in assay [5] and in assay [6] was inactive. In addition, the outcome in [7], in [9], in [10], in [11], in assay [12] and in [14] was inactive. Moreover, the result in assay [15], in assay [16], in assay [17], in assay [18], in [19] and in [20] was inactive. For the same molecule, the AC50 in assay [8] is 29.8 µM (active); in assay [13], 3.97 µM (active).

The values above are taken from PubChem BioAssay (EPA / NIEHS).
